According to ChEMBL document CHEMBL3988442, “University of Dundee, Small-Polar-MMV Screening Library” (2021):

Experiments:
[1] = target: T1, Aspartate--tRNA(Asp/Asn) ligase (Mycobacterium tuberculosis (strain ATCC 25618 / H37Rv)) (UniProt P9WFW3); test: Assay for Asp RNA synthetase-1 from Mycobacterium tuberculosis; assay type: functional; parameters: scale not given: direction of the effect not stated beside the values; conditions: 30 µM; note: in the data most compounds retested in dose-response had high values
T1 sequence (whole entry): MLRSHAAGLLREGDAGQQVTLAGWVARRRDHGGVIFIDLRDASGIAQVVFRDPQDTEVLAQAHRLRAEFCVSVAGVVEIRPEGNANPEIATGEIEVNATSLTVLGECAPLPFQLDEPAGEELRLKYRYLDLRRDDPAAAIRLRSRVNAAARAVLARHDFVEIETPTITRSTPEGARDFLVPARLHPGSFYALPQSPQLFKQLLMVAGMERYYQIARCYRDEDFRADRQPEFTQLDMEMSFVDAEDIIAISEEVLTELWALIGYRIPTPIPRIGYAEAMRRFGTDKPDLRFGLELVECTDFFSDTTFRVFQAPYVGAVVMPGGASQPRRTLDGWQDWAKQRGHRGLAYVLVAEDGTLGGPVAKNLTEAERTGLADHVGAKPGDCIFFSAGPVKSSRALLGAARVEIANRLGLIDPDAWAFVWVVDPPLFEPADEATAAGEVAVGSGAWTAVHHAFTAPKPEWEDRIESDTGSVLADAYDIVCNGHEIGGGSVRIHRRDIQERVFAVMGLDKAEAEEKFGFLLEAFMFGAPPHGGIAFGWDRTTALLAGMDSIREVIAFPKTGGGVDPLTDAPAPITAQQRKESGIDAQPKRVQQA

[2] = target: Shiga toxin 2 (Escherichia coli O157:H7) (UniProt P09385+P09386); test: E. coli 0.157:H7 Shiga Toxin SOP - stx2 screening assay; assay type: functional; parameters: scale not given: direction of the effect not stated beside the values; conditions: 30 µM

## O=C([C@@H]1C[C@@H]2CCN(CCc3ccccc3)C[C@H]2O1)N1CCCC1
[1]
  Percent Effect: -0.868%
[2]
  Percent Effect: -14.6%

## Cc1ncncc1C(=O)Nc1cnn(CC(=O)NC2CCCC2)c1
[1]
  Percent Effect: -6.25%
[2]
  Percent Effect: -10.6%

## Cc1ccc(C(=O)N2CC[C@@H]3[C@H]2CCC(=O)N3c2ccccc2)o1
[1]
  Percent Effect: -6.1%
[2]
  Percent Effect: -13%

## c1cc2nc(C3CCN(CC4CC4)CC3)nn2cc1N1CCCC1
[1]
  Percent Effect: -1.69%
[2]
  Percent Effect: -3.75%

## CC(C)c1noc(C(C)N2CCN(Cc3ccccc3C#N)CC2)n1 (configuration not stated)
[1]
  Percent Effect: -1.01%
[2]
  Percent Effect: 12.5%

## COc1cccc(CC(=O)N2CCc3ncnc(NC(C)C)c3CC2)c1
[1]
  Percent Effect: -0.351%
[2]
  Percent Effect: -3.19%

## O=C(c1nn(-c2ccccc2F)cc1O)N1CCCC1
[1]
  Percent Effect: 3.09%
[2]
  Percent Effect: 16%

## COCC(=O)N1CCC(c2noc3nc(C)cc(C(F)(F)F)c23)CC1
[1]
  Percent Effect: 3.71%
[2]
  Percent Effect: -10.9%

## CCCc1cc(C(=O)N(C)Cc2cccc3ncccc23)n(C)n1
[1]
  Percent Effect: -1.28%
[2]
  Percent Effect: -12.5%

## CCC(=O)N1CCc2[nH]cnc2C12CCN(C(=O)CCS(C)(=O)=O)CC2
[1]
  Percent Effect: -0.836%
[2]
  Percent Effect: 9.19%

## CS(=O)(=O)NCC1CCCN(C(=O)COCc2ccccc2)C1 (configuration not stated)
[1]
  Percent Effect: -6.12%
[2]
  Percent Effect: -16.5%

## Cc1noc(C)c1CN1CC2(CCN(C(=O)c3c[nH]cn3)C2)CC1=O (configuration not stated)
[1]
  Percent Effect: 0.582%
[2]
  Percent Effect: -14.1%

## COC(=O)CNC(=O)CSCc1nc(O)c2c(C)c(C)sc2n1
[1]
  Percent Effect: -0.261%
[2]
  Percent Effect: -18.2%

## CCn1cc(NC(=O)NCC2(N3CCOCC3)CCSC2)cn1 (configuration not stated)
[1]
  Percent Effect: 1.79%
[2]
  Percent Effect: -20%

## Cc1ncc2c(n1)CCN(C(=O)Cc1c(C)noc1C)C2
[1]
  Percent Effect: -2.87%
[2]
  Percent Effect: -13.9%

## Cn1cccc1C(=O)N1CCn2cc(CNC(=O)CC3CC3)nc2C1
[1]
  Percent Effect: -0.0735%
[2]
  Percent Effect: -50.9%

## COc1ccc(F)cc1C(=O)N(C)Cc1cc(C)on1
[1]
  Percent Effect: -3.3%
[2]
  Percent Effect: -29.3%

## CN(CCN1CCOCC1)C(=O)CCc1cccc(Cl)c1
[1]
  Percent Effect: -4.7%
[2]
  Percent Effect: -13.5%

## O=C(c1cc(C2CC2)[nH]n1)N1CCCC(n2cncn2)C1 (configuration not stated)
[1]
  Percent Effect: -3.08%
[2]
  Percent Effect: 12.1%

## CCNC(=O)N1CCCC(c2noc(CC)n2)C1 (configuration not stated)
[1]
  Percent Effect: -2.74%
[2]
  Percent Effect: 17.9%

## Cc1ccc(Nc2nccc(C3CN(CC(N)=O)C3)n2)nc1
[1]
  Percent Effect: -1.29%
[2]
  Percent Effect: -33.3%

## OCCOCCN1CCCC1c1nc2cc(F)ccc2[nH]1 (configuration not stated)
[1]
  Percent Effect: -5.15%
[2]
  Percent Effect: -4.14%

## COc1ccc(CN2CCC3(CC2)NC(=O)CC3c2ccncc2)cc1 (configuration not stated)
[1]
  Percent Effect: 5.29%
[2]
  Percent Effect: 9.6%

## Cc1cnn(CC2CN(Cc3cccc(OCC(N)=O)c3)CCO2)c1 (configuration not stated)
[1]
  Percent Effect: -5.07%
[2]
  Percent Effect: 8.76%

## CCn1cc(NC(=O)CCc2ccc3c(c2)OCCCO3)cn1
[1]
  Percent Effect: -3.45%
[2]
  Percent Effect: -47.1%

## CCN1CCOC(CNCc2ccccc2OCc2ccccn2)C1 (configuration not stated)
[1]
  Percent Effect: 3.85%
[2]
  Percent Effect: 23.9%

## O=C(COc1coc(CN2CCCCC2)cc1=O)NCc1ccccc1
[1]
  Percent Effect: 10.2%
[2]
  Percent Effect: -39.3%

## Cc1ncccc1OC1(C(=O)NCCCN2CCOCC2)CCNCC1
[1]
  Percent Effect: 1.19%
[2]
  Percent Effect: -8.28%

## CN(C)C(=O)[C@@H]1C[C@@H]2CCN(Cc3nccs3)C[C@@H]2O1
[1]
  Percent Effect: 1.05%
[2]
  Percent Effect: 2.36%

## Cc1nnc(Nc2cccc(C3CCN(CCO)CC3)n2)s1
[1]
  Percent Effect: -2.1%
[2]
  Percent Effect: 2.64%

## CC(C)OCCN1CCC(N2CCN(C)C2=O)CC1
[1]
  Percent Effect: 0.182%
[2]
  Percent Effect: -16.8%

## COCCN1C(=O)C[C@H]2[C@H]1CCN2Cc1cccc(C#N)c1
[1]
  Percent Effect: -5.22%
[2]
  Percent Effect: -7.15%

## Cc1ccc(NCc2cncc3c2CCN(C(=O)C2CC=CC2)C3)nn1
[1]
  Percent Effect: 6.32%
[2]
  Percent Effect: -38%

## CC(C)N1CCO[C@H]2CN(C(=O)c3ccoc3)C[C@H]21
[1]
  Percent Effect: 8.86%
[2]
  Percent Effect: -1.73%

## CCCc1nc(CN2CCOC(CNc3cccnn3)C2)cs1 (configuration not stated)
[1]
  Percent Effect: 3.73%
[2]
  Percent Effect: 27.3%

## CNCC(=O)N1CCCC(c2cccc(Nc3nc(C)cc(C)n3)n2)C1 (configuration not stated)
[1]
  Percent Effect: 3.29%
[2]
  Percent Effect: -1.86%
